Holding throughout (format): functional
Experiment [1] deals with Plasmodium falciparum. As to the kind of experiment: GSK_TCMDC: Inhibition of Plasmodium falciparum 3D7 in whole red blood cells, using parasite LDH activity as an index of growth. Test compounds present at 2uM.
In experiment [2] the test system is Plasmodium falciparum. As to the kind of experiment: GSK_TCMDC: Inhibition of Plasmodium falciparum Dd2 in whole red blood cells, using parasite LDH activity as an index of growth. Test compounds present at 2uM.
Another experiment relates to HepG2. As to the kind of experiment: GSK_TCMDC: Percent inhibition of human HepG2 cell line. Test compounds present at 10uM.

Drawing on ChEMBL document CHEMBL1157539, “Thousands of chemical starting points for antimalarial lead identification” (Nature, 2010), this text covers Inhibition for 31 compounds.

The Inhibition is the relative decrease from the control value, in per cent. A lower Inhibition goes with a weak effect.

The structures appear in SMILES notation.

Take `Cc1cccc(-c2nn(-c3ccccc3)c3[nH]c(=O)c(CNC4CCCC4)cc23)c1`: the values for the Inhibition with Plasmodium falciparum [1], in the experiment with Plasmodium falciparum [2] and in the experiment with HepG2 were 98%, 97% and 18%, respectively.

In the case of `O=C(C=Cc1ccc(Cl)c(Cl)c1)NCCCCCN1CCC(CCCNC(=O)c2ccc3c(c2)OCO3)CC1`, the Inhibition with Plasmodium falciparum [1] was 98%; in the experiment on Plasmodium falciparum [2], 64%; in the experiment with HepG2 it was 38%.

For `COc1c(OC)c(OC)c2ccccc2c1CCNCCCCNCCc1c(OC)c(OC)c(OC)c2ccccc12.CS(=O)(=O)O`, the results for the Inhibition in the experiment with Plasmodium falciparum [1], in the experiment on Plasmodium falciparum [2] and in the experiment with HepG2 were 99%, 72% and 100%, respectively.

On to `CN(C)C(=O)CCCn1c(CNCCCNc2cc(=O)c3ccccc3[nH]2)cc2c(Cl)cc(Cl)cc21.Cl`, for which the Inhibition in the experiment with Plasmodium falciparum [1] worked out at 89%; in the experiment with Plasmodium falciparum [2], 0%; in the experiment on HepG2, 1%.

On to `Cn1cnnc1Sc1ccc(CN2CCOc3ccc(C4=CCCCC4)cc3C2)o1`, for which the Inhibition in the experiment with Plasmodium falciparum [1] is given as 98%; in the experiment with Plasmodium falciparum [2], 97%; in the experiment on HepG2, 1%.

In the case of `COC(=O)c1ccc2nc(-c3ccc(C(=O)NC4CCN(Cc5ccccc5)CC4)s3)[nH]c2c1`, the Inhibition with Plasmodium falciparum [1] was determined as 99%; in the experiment on Plasmodium falciparum [2], 71%; with HepG2, 0%.

For the compound `COc1ccc2nccc([C@@H](O)CN3CCC(NCc4ccc5nnsc5c4)CC3)c2c1.O=C(O)C(=O)O`, the figures for the Inhibition in the experiment with Plasmodium falciparum [1], with Plasmodium falciparum [2] and in the experiment on HepG2 were 99%, 0% and 16%, respectively.

For the compound `COc1ccccc1C1CCN(C2CCC(NC(=O)/C=C/c3ccc(F)c(F)c3)CC2)CC1` (stereo not drawn), the Inhibition is reported as 94% in the experiment with Plasmodium falciparum [1], 9% in the experiment on Plasmodium falciparum [2] and 49% with HepG2.

In the case of `COC(=O)c1cccc(CNCc2cccc(-c3cccc(-c4nc5cc(C(F)(F)F)ccc5[nH]4)c3)c2)c1.O=C(O)C(F)(F)F`, the results for the Inhibition in the experiment with Plasmodium falciparum [1], with Plasmodium falciparum [2] and with HepG2 were 100%, 69% and 7%, respectively.

Consider `CN(C)CCNCc1ccc(-c2ccc3c(Nc4ccc(F)cc4Cl)ccnc3c2)o1`, for which the Inhibition came to 100% in the experiment on Plasmodium falciparum [1], 100% with Plasmodium falciparum [2] and 31% in the experiment with HepG2.

Take `CCCCCN1CCC(NS(=O)(=O)c2cccc(C(=O)Nc3ccc(Cl)cc3)c2)CC1.O=C(O)C(F)(F)F`: the Inhibition with Plasmodium falciparum [1] worked out at 88%; in the experiment with Plasmodium falciparum [2] it was 29%; in the experiment with HepG2 it was 24%.

For `Nc1cccc(CNCc2ccc(-c3cccc(-c4nc5ccccc5[nH]4)c3)cc2)c1.O=C(O)C(F)(F)F`, the results for the Inhibition with Plasmodium falciparum [1], in the experiment on Plasmodium falciparum [2] and with HepG2 were 100%, 78% and 12%, respectively.

`Cc1cc(-c2cccc(CNC3CCN(C)CC3)c2)ccc1S(=O)(=O)NCCc1ccccn1.O=C(O)C(F)(F)F`: the Inhibition in the experiment with Plasmodium falciparum [1] stood at 97%; with Plasmodium falciparum [2] it was 72%; with HepG2, 22%.

In the case of `COc1ccc2nccc(NC(=O)C3CCC(NCc4ccc5c(c4)NC(=O)CS5)CC3)c2c1` (stereo not drawn), the Inhibition in the experiment on Plasmodium falciparum [1] was 94%; in the experiment on Plasmodium falciparum [2] it was 19%; in the experiment on HepG2, 0%.

Regarding `O=C(NCCN1CCCCC1)c1ccc(CNC(=O)c2ccc(O)c(-c3ccc(Cl)c(Cl)c3)c2)cc1`, the Inhibition with Plasmodium falciparum [1] is 93%; in the experiment with Plasmodium falciparum [2], 68%; in the experiment on HepG2, 3%.

As for `Cc1[nH]c(C)c(-c2ccc(CCc3ccc(F)cc3F)cc2)c(=O)c1Br`, the Inhibition is given as 97% with Plasmodium falciparum [1], 98% in the experiment on Plasmodium falciparum [2] and 0% with HepG2.

Turning to `CCOc1cc(CNCCCCCCNCc2cc(OCC)c(OCC)c3ccccc23)c2ccccc2c1OCC.CS(=O)(=O)O`, the figures for the Inhibition in the experiment with Plasmodium falciparum [1], in the experiment on Plasmodium falciparum [2] and in the experiment on HepG2 were 100%, 99% and 100%, respectively.

With `O=C(Nc1cccc(-c2csc(-c3nc4ccccc4[nH]3)c2)c1)c1ccoc1`, the Inhibition in the experiment with Plasmodium falciparum [1] is reported as 96%; in the experiment on Plasmodium falciparum [2] it was 67%; in the experiment with HepG2, 36%.

For the compound `Cn1cccc1C(=O)NCC(CCNc1cc(=O)c2ccccc2[nH]1)NCc1cc(Br)cc(Br)c1` (stereo not drawn), the Inhibition in the experiment on Plasmodium falciparum [1] was determined as 92%; in the experiment with Plasmodium falciparum [2], 52%; in the experiment on HepG2, 0%.

Turning to `Cc1[nH]c(C)c(-c2ccc(-c3ccc(OC(F)(F)F)cc3)cc2)c(=O)c1Cl`, the Inhibition with Plasmodium falciparum [1] is given as 98%; in the experiment on Plasmodium falciparum [2], 97%; with HepG2, 24%.

With `CN(C)Cc1ccc(O)c(-c2ccc(C(C)(C)C)cc2)n1.Cl`, the Inhibition in the experiment with Plasmodium falciparum [1] came to 86%; in the experiment with Plasmodium falciparum [2] it was 25%; with HepG2 it was 0%.

As for `Cc1noc(C)c1-c1ccc2c(Nc3ccc(Cl)cc3)c(C(N)=O)cnc2c1.Cl`, the Inhibition is listed as 94% with Plasmodium falciparum [1], 67% in the experiment with Plasmodium falciparum [2] and 9% with HepG2.

Turning to `Cc1cc(N2CCOCC2)nc(Nc2ccc(NC(=O)Nc3ccc(F)cc3)cc2)n1`, the results for the Inhibition in the experiment with Plasmodium falciparum [1], in the experiment with Plasmodium falciparum [2] and in the experiment with HepG2 were 100%, 34% and 35%, respectively.

As to `O=C(CCN(Cc1ccco1)c1nc(-c2ccc(F)cc2)nc2ccccc12)NC1CC1`, the Inhibition was 94% with Plasmodium falciparum [1], 54% in the experiment on Plasmodium falciparum [2] and 0% with HepG2.

Regarding `CCCCOc1cc(OC)c2ccccc2c1CCNCCCCNCCc1c(OCCCC)cc(OC)c2ccccc12.CS(=O)(=O)O`, the Inhibition in the experiment with Plasmodium falciparum [1] is given as 82%; in the experiment on Plasmodium falciparum [2] it was 82%; in the experiment on HepG2 it was 100%.

As to `CC(=O)Nc1ccc(CN2CCC(CNC(=O)c3cc(-c4cccc(Cl)c4)cs3)C2)cc1.O=C(O)C(F)(F)F` (stereo not drawn), the Inhibition with Plasmodium falciparum [1] is given as 91%; in the experiment on Plasmodium falciparum [2], 1%; in the experiment with HepG2 it was 24%.

In the case of `Cc1nc(N)nc(N)c1C#CC1CCCC1`, the Inhibition in the experiment on Plasmodium falciparum [1] is given as 96%; in the experiment on Plasmodium falciparum [2] it was 2%; in the experiment on HepG2, 68%.

Turning to `CN1CCCc2ccc(NC(=O)Nc3ccc(Cl)c(Cl)c3)cc2C1`, the Inhibition in the experiment with Plasmodium falciparum [1] worked out at 89%; in the experiment on Plasmodium falciparum [2], 22%; in the experiment with HepG2 it was 0%.

`CN(C)CCNC(=O)N1CCCN(c2ncnc3cc(-c4ccccc4)sc23)CC1.O=C(O)C(F)(F)F`: the Inhibition is 96% with Plasmodium falciparum [1], 37% in the experiment with Plasmodium falciparum [2] and 5% in the experiment with HepG2.

Turning to `CN1CCCN(Cc2cccc(-c3ccc(NS(=O)(=O)c4cccc5cccnc45)cc3)c2)CC1.O=C(O)C(F)(F)F`, the figures for the Inhibition in the experiment with Plasmodium falciparum [1], in the experiment with Plasmodium falciparum [2] and in the experiment on HepG2 were 100%, 87% and 44%, respectively.

Consider `NC(=O)c1cc2nc(Nc3ccc(F)cc3)nc(NC3CCC3)c2[nH]1.O=CO`, for which the results for the Inhibition with Plasmodium falciparum [1], in the experiment with Plasmodium falciparum [2] and with HepG2 were 100%, 100% and 0%, respectively.
